Values joined by “and” are separate entries in the source; they are usually repeats but may differ in a detail not shown here. Equal values may be shown once. Compounds without any hit were thinned out: in the full panel of roughly 83,000, 20% have a hit.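 Growth was measured after 48 h exposure to one concentration of compound in 96-well plates. Values under 10 count as active.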 Values without a mark were called inactive. Active and inactive are the calls of the source. Starred links: 1 amine or outer side, 2 acyl side, 3 side chain; linkers in the order of their positions; H or OH if unused. Positions of bridges follow the written chain, without caps; N, C: chain ends. Non-standard residues stand in square brackets, D forms with d. Residues, ends and D or L forms follow the SMILES beside them. Chains are numbered I, II in the order given. Actinocin(9to1) = Cc1c2oc3c(C)ccc(C(=O)[*:1])c3nc-2c(C(=O)[*:2])c(N)c1=O; aThr = C[C@H](O)[C@H](N)C(=O)O; NMeV = CN[C@H](C(=O)O)C(C)C; Sar = CNCC(=O)O

The first experiment relates to SR leukemia. Briefly: NCI-60 one-dose screen, 48 h (100 = growth as untreated, 0 = no growth, -100 = all killed). Conditions: 0.0025 µM. On the procedure: Growth inhibition of the SR human tumor cell line is measured as a screen for anti-cancer activity. Cells are grown in 96 well plates and exposed to the test compound for 48 hours. Compounds are tested at a single concentration, which is 10^-5 M for most compounds. The reported endpoint is percent growth (GI% or GIPRCNT), where numbers from 0 - 100% represent growth inhibition, and numbers from -100% - 0 represent cell death. For example, a value of 40 represents 60% growth inhibition. A value of 0 means no net growth occurred over the course of the experiment. A value of -40 indicates 40% of cells at the beginning of the experiment died by the end of the experiment. A value of -100 means all cells are dead at the end of the experiment.
NCI-60 Human Tumor Cell Lines Screen was performed using the standard one-dose NCI protocol, which is described in more detail at https://dtp.cancer.gov/discovery_development/nci-60/default.htm.
Compounds with GIPRCNT values below 10 were considered active. Activity score was based on GIPRCNT using the following formula: […]
Score is 0 for GIPRCNT values of 100 or above, 50 for GIPRCNT values of 0, and 100 for GIPRCNT values of -100.
`Cc1c2oc3c(C)ccc(C(=O)N[C@@H]4C(=O)N[C@H](C(C)C)C(=O)N5CCC[C@H]5C(=O)N(C)CC(=O)N(C)[C@@H](C(C)C)C(=O)O[C@H]4C)c3nc-2c(C(=O)N[C@@H]2C(=O)N[C@H](C(C)C)C(=O)N3CCC[C@H]3C(=O)N(C)CC(=O)N(C)[C@@H](C(C)C)C(=O)O[C@H]2C)c(N)c1=O` (I: [aThr][dV]P[Sar][NMeV] / II: [aThr][dV]P[Sar][NMeV]; ester I:1-I:C, II:1-II:C; linker I:N-II:N via Actinocin(9to1)): the growth was 14.8%.

Still in this experiment, the particulars now being: 10 µM.
For the compound `Nc1ccc2cc(Br)c3ccccc3c2c1`, the growth was 57.5%.
Take `O=c1[nH]cc(F)c(=O)[nH]1`: the growth was 27.6% and 37.4%.
For `COc1cc(C(C)(C)C)cc(OC)c1C(O)(c1c(OC)cc(C(C)(C)C)cc1OC)c1c(OC)cc(C(C)(C)C)cc1OC`, the growth was -77.5% (active).
Still for that read-out and setting: in the case of `S=c1[nH]nc(Cc2ccccc2)c(=S)[nH]1` it was 94.7%; in that of `O=C(/C(=C/c1ccccc1)CBr)c1ccccc1`, -0.723% (active); in that of `Cc1cnc(/C=N\NC(N)=S)c2cccc(N)c12`, -16.3% (active).
Still for that read-out and setting: in the case of `CCCCCCCCCCCCCCCCCN` it was 57.8%; in that of `CN1CCN(c2ccc3nc(-c4ccc5nc(-c6ccc(O)cc6)[nH]c5c4)[nH]c3c2)CC1`, 67%; in that of `CSc1ccc2c(c1)C(N1CCN(C)CC1)Cc1ccccc1S2` (centres undefined), -32.8% (active).
With `Cc1c2oc3c(C)ccc(C(=O)N[C@@H]4C(=O)N[C@H](C(C)C)C(=O)N5CCC[C@H]5C(=O)N(C)CC(=O)N(C)[C@@H](C(C)C)C(=O)O[C@H]4C)c3nc-2c(C(=O)N[C@@H]2C(=O)N[C@H](C(C)C)C(=O)N3CCC[C@H]3C(=O)N(C)CC(=O)N(C)[C@@H](C(C)C)C(=O)O[C@H]2C)c(N)c1=O` (I: [aThr][dV]P[Sar][NMeV] / II: [aThr][dV]P[Sar][NMeV]; ester I:1-I:C, II:1-II:C; linker I:N-II:N via Actinocin(9to1)), the growth is 3.04% (active).
For the compound `CN(C)CCC(=O)c1c[nH]c2ccccc12`, the growth was 91.5%.

Still in this experiment, the particulars now being: 25 µM.
For `O=c1[nH]cc(F)c(=O)[nH]1`, the growth is 24.8%.

Staying with this experiment, now noted: 50 µM.
Take `O=c1[nH]cc(F)c(=O)[nH]1`: the growth was 31.6%.

These data come from PubChem BioAssay (NCI).
